What all share (set-up): species or system human, MV4-11 + K-562 + COLO205 + SK-N-BE2 + OVCAR-8
Assay [1] relates to CDK7. Particulars: read-out: apparent Kd, n = 1.
The test system of assay [2] is CDKL5. Particulars: read-out: apparent Kd, n = 1.
Assay [3] has as its system ERCC2. The note with it: read-out: apparent Kd, n = 1.
The test system of assay [4] is FER. The note with it: read-out: apparent Kd, n = 1.
The test system of assay [5] is PIP4K2C. Particulars: read-out: apparent Kd, n = 1.
In assay [6] the test system is PLK4. The note with it: read-out: apparent Kd, n = 1.
Assay [7] concerns PRKAA1. The note with it: read-out: apparent Kd, n = 1.
The subject of assay [8] is PTK2B. The note with it: read-out: apparent Kd, n = 1.
Assay [9] relates to PTK2. Particulars: read-out: apparent Kd, n = 1.
Assay [10] deals with RPS6KA6. The note with it: read-out: apparent Kd, n = 1.
Assay [11] concerns STK10. The note with it: read-out: apparent Kd, n = 1.
Assay [12] relates to DYRK1A. The note with it: read-out: apparent Kd; compound concentrations: 100 nM and 1000 nM (sheet 'Samples'), CATDS: 7.51253046880054E-3; n = 1.
For assay [13], the system named is FLT3. Particulars: read-out: apparent Kd, n = 1.
The test system of assay [14] is LATS1. The note with it: read-out: apparent Kd, n = 1.
Assay [15] deals with MYLK3. Particulars: read-out: apparent Kd, n = 1.
Assay [16] deals with PRKCD. The note with it: read-out: apparent Kd; compound concentrations: 100 nM and 1000 nM (sheet 'Samples'), CATDS: 8.2492592697018703E-3; n = 1.
Assay [17] has as its system PRKD2. The note with it: read-out: apparent Kd; compound concentrations: 100 nM and 1000 nM (sheet 'Samples'), CATDS: 9.3127707603308692E-3; n = 1.
The test system of assay [18] is PRKD3. The note with it: read-out: apparent Kd, compound concentrations: 100 nM and 1000 nM (sheet 'Samples'), n = 1.
Assay [19] deals with MARK4. The note with it: read-out: apparent Kd, n = 1.
The subject of assay [20] is PRKCQ. The note with it: read-out: apparent Kd; compound concentrations: 100 nM and 1000 nM (sheet 'Samples'), CATDS: 1.06314955132201E-2; n = 1.
Where [21] appears, read: compound concentrations:100 nM and 1000 nM (sheet 'Samples').

Structures are written as SMILES. Where two headings read alike, the source gives them in different places.

Take `CC(C)N1CCC(n2cnc(-c3ccc(F)cc3)c2-c2ccnc(N)n2)CC1` [SB-223132]: the potency estimated from few doses was 310 nM in assay [1] (setting [21]); 1520 nM in assay [2] (setting [21]); 206 nM in assay [3] (setting [21]); 358 nM in assay [4] (setting [21]); 1200 nM in assay [5] (setting [21]); 757 nM in assay [6] (setting [21]). Besides, the potency estimated from few doses in assay [7] (setting [21]) was 631 nM; in assay [8] (setting [21]), 378 nM; in [9] (setting [21]), 433 nM; in assay [10] (setting [21]), 466 nM; in assay [11] (setting [21]), 2020 nM.
Consider `CCOC(=O)N1CCC(n2cnc(-c3ccc(F)cc3)c2-c2ccnc(N)n2)CC1` [SB-219952], for which the potency estimated from few doses in assay [1] (compound concentrations: 100 nM and 1000 nM (sheet 'Samples'), CATDS: 2.08118175664989E-2) is 201 nM; in assay [2] (compound concentrations: 100 nM and 1000 nM (sheet 'Samples'), CATDS: 7.5103535509973398E-3) it was 2170 nM; in assay [12], 2170 nM; in [3] (compound concentrations: 100 nM and 1000 nM (sheet 'Samples'), CATDS: 2.0109331844810101E-2), 213 nM; in assay [4] (compound concentrations: 100 nM and 1000 nM (sheet 'Samples'), CATDS: 1.3888971219533201E-2), 416 nM; in [13] (compound concentrations: 100 nM and 1000 nM (sheet 'Samples'), CATDS: 8.0965887805869007E-3) it was 1630 nM. The potency estimated from few doses in assay [14] (compound concentrations: 100 nM and 1000 nM (sheet 'Samples'), CATDS: 8.0711896225058692E-3) was 1650 nM; in assay [15] (compound concentrations: 100 nM and 1000 nM (sheet 'Samples'), CATDS: 7.2973663588222501E-3), 2470 nM; in assay [6] (compound concentrations: 100 nM and 1000 nM (sheet 'Samples'), CATDS: 1.18225591983295E-2), 582 nM; in assay [7] (compound concentrations: 100 nM and 1000 nM (sheet 'Samples'), CATDS: 1.3066263921832201E-2), 471 nM; in assay [16], 1530 nM; in assay [17], 1050 nM. In addition, the potency estimated from few doses in assay [18] (CATDS: 8.3087862400952096E-3) was 1490 nM; in [8] (compound concentrations: 100 nM and 1000 nM (sheet 'Samples'), CATDS: 1.55357941259002E-2), 336 nM; in assay [9] (compound concentrations: 100 nM and 1000 nM (sheet 'Samples'), CATDS: 1.3544498558995E-2), 438 nM; in assay [10] (compound concentrations: 100 nM and 1000 nM (sheet 'Samples'), CATDS: 1.4323736759091399E-2) it was 392 nM; in assay [11] (compound concentrations: 100 nM and 1000 nM (sheet 'Samples'), CATDS: 9.6073353466608804E-3) it was 964 nM.
Regarding `Cl.Nc1c(C(=O)c2cccc(C#CCN3CCCCC3)c2)cnn1-c1ccc(F)cc1` [RO1154461-001], the potency estimated from few doses was 74.1 nM in assay [1] (compound concentrations: 100 nM and 1000 nM (sheet 'Samples'), CATDS: 4.6552483673456102E-2); 63.2 nM in assay [3] (compound concentrations: 100 nM and 1000 nM (sheet 'Samples'), CATDS: 5.2130998617594002E-2); 68.9 nM in assay [4] (compound concentrations: 100 nM and 1000 nM (sheet 'Samples'), CATDS: 4.9023130772968097E-2); 1780 nM in assay [14] (compound concentrations: 100 nM and 1000 nM (sheet 'Samples'), CATDS: 1.0207334677420601E-2); 1350 nM in assay [19] (compound concentrations: 100 nM and 1000 nM (sheet 'Samples'), CATDS: 1.0984902394488599E-2); 1910 nM in assay [5] (compound concentrations: 100 nM and 1000 nM (sheet 'Samples'), CATDS: 1.00291751764076E-2). The potency estimated from few doses in assay [6] (compound concentrations: 100 nM and 1000 nM (sheet 'Samples'), CATDS: 1.52727578092353E-2) is 534 nM; in [7] (compound concentrations: 100 nM and 1000 nM (sheet 'Samples'), CATDS: 1.6696552241267201E-2) it was 436 nM; in assay [20], 1520 nM; in assay [18] (CATDS: 9.8039284052072601E-3), 2110 nM; in [8] (compound concentrations: 100 nM and 1000 nM (sheet 'Samples'), CATDS: 4.70772148713983E-2), 72.9 nM; in assay [9] (compound concentrations: 100 nM and 1000 nM (sheet 'Samples'), CATDS: 1.89593095974224E-2), 333 nM. Besides, the potency estimated from few doses in [10] (compound concentrations: 100 nM and 1000 nM (sheet 'Samples'), CATDS: 1.98632860807328E-2) is 303 nM; in [11] (compound concentrations: 100 nM and 1000 nM (sheet 'Samples'), CATDS: 1.0028252220669101E-2), 1910 nM.
For the compound `CN(c1ccc(NC(=O)Nc2cccc(Cl)c2)cc1)c1ccnc(N)n1.Cl` [GW830707A], the potency estimated from few doses in [1] (compound concentrations: 100 nM and 1000 nM (sheet 'Samples'), CATDS: 2.70910980037193E-2) was 25.3 nM; in [3] (compound concentrations: 100 nM and 1000 nM (sheet 'Samples'), CATDS: 2.8634029570059099E-2), 22.5 nM; in [4] (compound concentrations: 100 nM and 1000 nM (sheet 'Samples'), CATDS: 3.09824946210665E-2), 19.3 nM; in assay [7] (compound concentrations: 100 nM and 1000 nM (sheet 'Samples'), CATDS: 2.0241658974681501E-2) it was 51.3 nM; in assay [8] (compound concentrations: 100 nM and 1000 nM (sheet 'Samples'), CATDS: 2.3206005567305101E-2) it was 35.9 nM; in [9] (compound concentrations: 100 nM and 1000 nM (sheet 'Samples'), CATDS: 2.6556868558213102E-2), 26.4 nM. The potency estimated from few doses in assay [10] (compound concentrations: 100 nM and 1000 nM (sheet 'Samples'), CATDS: 2.8909241119288599E-2) is 22.1 nM.
Regarding `CNC(=O)c1ccccc1Nc1nc(Nc2ccc(N3CCOCC3)cc2)ncc1Cl.Cl` [GSK1576028A], the potency estimated from few doses in assay [4] (setting [21]) is 484 nM; in assay [13] (setting [21]) it was 616 nM; in assay [14] (setting [21]) it was 132 nM; in assay [19] (setting [21]), 1370 nM; in [15] (setting [21]), 786 nM; in assay [6] (setting [21]) it was 13.4 nM. Also, the potency estimated from few doses is 629 nM in assay [7] (setting [21]), 41.8 nM in assay [8] (setting [21]), 8.08 nM in assay [9] (setting [21]) and 681 nM in assay [11] (setting [21]).
